Reference: PubChem BioAssay AID1224904 (Broad Institute, 2016)
In all, about 37,000 compounds went through this assay and about 290 (0.78%) were called active. Inconclusive results (about 10%) are left out.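 Rule for the calls: active = mean inhibition of at least 10% in the main channel, exceeding the control channel by a set limit; inconclusive = inhibition of 10% or more but channel gap under a set limit; inactive = mean inhibition below 10%.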 The list comes from a sample in which actives are over-represented; it also holds similar structures and randomly drawn compounds.

Experiment: DUX4 transcriptional activity inhibition in cells – 293T cells, Gaussia and Italica luciferase, primary screen (AID 1224904);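 for activity change, negative = inhibition: 0% = median of neutral control wells and -100% = median of positive control wells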
Conditions: 293T-iDUX4 ZSCAN4-Gaussia luciferase reporter, 24 h, stronger effect = lower value, concentration not given here; for Gaussia minus Italica difference: measured here: selective DUX4 reporter inhibition
[1] = measured here: Italica tet-on control reporter

Compound	activity change, negative = inhibition	activity change, negative = inhibition [1]	Gaussia minus Italica difference
C/C=C/c1ccc([C@H]2[C@@H](CO)N(S(C)(=O)=O)[C@@H]2CN(C)C(=O)CC)cc1	-5.98% (inactive)	-3.34%	-2.63%
CCS(=O)(=O)N1CCC2(CC1)CN[C@H](CO)c1c2c2ccc(OC)cc2n1C	14.5% (inactive)	10.9%	3.59%
COCC(=O)Nc1ccc2c(c1)OC[C@@H](C)N(C(=O)CC1CC1)C[C@@H](C)[C@@H](OC)CN(C)C2=O	-1.74% (inactive)	-0.0881%	-1.65%
O=C(C[C@H]1CC[C@@H]2[C@H](COC[C@@H](O)CN2C(=O)Nc2ccc(Cl)cc2)O1)NC1Cc2ccccc2C1	-9.05% (inactive)	-0.9%	-8.14%
O=C(NCC(F)(F)F)[C@H]1[C@H](CO)[C@H]2Cn3c(ccc(-c4ccncc4)c3=O)[C@H]2N1Cc1ccncc1	5.89% (inactive)	-1.87%	7.77%
COCC(=O)N(C[C@H]1N[C@H](CO)[C@H]1c1ccc(C2=CCCCC2)cc1)C(C)C	2.12% (inactive)	3.71%	-1.6%
C[C@H](NC(=O)C[C@@H]1CC[C@@H]2[C@H](COC[C@@H](O)CN2Cc2cc(F)ccc2F)O1)c1ccccc1	0.118% (inactive)	1.93%	-1.81%
Cc1ccc(S(=O)(=O)N(C)C[C@H]2OCc3ccccc3-c3ccccc3C(=O)N([C@@H](C)CO)C[C@@H]2C)cc1	10.1% (inactive)	2.48%	7.63%
COc1ccc2c3c(n(C)c2c1)[C@@H](CO)N(C(=O)C1CC1)CC31CN(C(=O)C2CCOCC2)C1	9.17% (inactive)	2.05%	7.12%
O=C(CC(F)(F)F)N1C[C@H]2[C@@H](c3ccccc31)[C@H](CO)N2C(=O)Cc1cccnc1	2.67% (inactive)	0.448%	2.22%
C[C@@H]1CN([C@@H](C)CO)C(=O)Cc2cc(NC(=O)Nc3cccc4ccccc34)ccc2O[C@H]1CN(C)S(=O)(=O)c1ccc(Cl)cc1	-2.17% (inactive)	3.22%	-5.4%
CCN(C[C@@H]1[C@H](c2ccccc2)[C@@H](CO)N1CC1CC1)C(=O)c1ccccn1	-3.34% (inactive)	-1.85%	-1.49%
COc1ccc2c3c([nH]c2c1)[C@H](CO)N(C(=O)C1CCOCC1)CC31CN(S(C)(=O)=O)C1	-4.43% (inactive)	1.27%	-5.7%
COCC(=O)Nc1ccc2c(c1)C(=O)N(C)[C@@H]1CC[C@@H](CC(=O)NCCCN(C)C)O[C@@H]1CO2	-2.75% (inactive)	-0.412%	-2.33%
CCCNC(=O)N1C[C@@H](O)COC[C@H]2O[C@@H](CC(=O)NCCCN3CCOCC3)CC[C@@H]21	-2.3% (inactive)	5.46%	-7.76%
COc1cc(CN2CC3(CN(S(=O)(=O)c4cn(C)cn4)C3)c3c(n(C)c4cc(OC)ccc34)[C@H]2CO)cc(OC)c1	-2.88% (inactive)	-0.316%	-2.57%
C[C@@H]1CN([C@H](C)CO)S(=O)(=O)c2ccc(C#CC3CCCC3)cc2O[C@@H]1CN(C)Cc1ccccc1C(=O)O	-1.04% (inactive)	-2.07%	1.03%
C[C@@H](NC(=O)C[C@H]1CC[C@@H](NC(=O)Cc2ccccn2)[C@@H](CO)O1)c1ccccc1	14.3% (inactive)	1.74%	12.6%
O=C(C[C@@H]1CC[C@H]2[C@@H](COC[C@@H](O)CN2C(=O)Nc2ccc(Cl)cc2)O1)NC1Cc2ccccc2C1	3.16% (inactive)	10.4%	-7.28%
CC(C)NC(=O)N1[C@H](CO)[C@H](c2ccccc2)C12CN(C(=O)Cc1cccnc1)C2	1.09% (inactive)	5.85%	-4.76%
CC=Cc1ccc2n(c1=O)C[C@@H]1[C@@H](CO)[C@H](C(=O)NCCCN3CCOCC3)[C@H]2N1Cc1cocn1 (mixture of isomers)	-1.75% (inactive)	4.32%	-6.07%
CCCN1[C@H](C(=O)N2CCCCC2)[C@@H](CO)[C@@H]2Cn3c(ccc(-c4ccccc4F)c3=O)[C@@H]21	-5.69% (inactive)	-0.135%	-5.56%
COc1ccc2c3c([nH]c2c1)[C@@H](CO)N(Cc1cc(F)ccc1F)CC31CN(C(=O)C2CCC2)C1	-77.2% (active)	-43.6%	-33.6%
CCC(=O)N1C[C@@H](C)[C@H](OC)CN(C)C(=O)c2cc(NC(=O)c3cc(C)on3)ccc2OC[C@@H]1C	-1.43% (inactive)	2.42%	-3.85%
O=C(Cc1ccncc1)N1C[C@@H]2N[C@H](C1)C2c1ccc(-c2ccc(F)cc2)cc1 (stereo partly specified)	-3.63% (inactive)	1.35%	-4.98%
CCC(=O)Nc1ccc2c(c1)C(=O)N(C)C[C@H](OC)[C@@H](C)CN(Cc1nccs1)[C@H](C)CO2	-5.35% (inactive)	4.67%	-10%
C[C@@H]1CN([C@@H](C)CO)C(=O)c2c(c3ccccc3n2C)-c2ccccc2CO[C@H]1CN(C)C(=O)C1CC1	7.74% (inactive)	14.6%	-6.9%
CC(C)CC#Cc1ccc([C@@H]2[C@@H](CO)N3C(=O)CN(C(=O)c4cnccn4)C[C@@H]23)cc1	-2.25% (inactive)	4.38%	-6.63%

Compound	activity change, negative = inhibition	activity change, negative = inhibition [1]	Gaussia minus Italica difference
C[C@@H]1CN([C@@H](C)CO)C(=O)c2c(c3ccccc3n2C)-c2ccccc2CO[C@@H]1CN(C)S(=O)(=O)c1cccs1	10.1% (inactive)	4.92%	5.19%
COc1ccc2c3c(n(C)c2c1)[C@H](CO)N(Cc1ccc(F)cc1)CC31CCN(C)CC1	-2.1% (inactive)	0.744%	-2.85%
CCCN1C[C@@H](C)[C@@H](OC)CN(C)C(=O)c2cc(NC(=O)Nc3cccc(F)c3)ccc2OC[C@@H]1C	-9.36% (inactive)	-5.66%	-3.7%
COc1ccccc1NC(=O)N1[C@@H]2CNC[C@H]1C2c1ccc(-c2ccccc2C)cc1 (stereo partly specified)	17.2% (inactive)	3.5%	13.7%
O=C1CCC(=O)N[C@H](c2ccccc2)C/C=C\CCN1	-2.86% (inactive)	-3.05%	0.183%
COc1cccc(C(=O)Nc2ccc3c(c2)C(=O)N(C)[C@H]2CC[C@@H](CC(=O)N[C@H](C)c4ccccc4)O[C@H]2CO3)c1	-1.13% (inactive)	0.375%	-1.51%
N#C[C@@H]1[C@@H](c2ccc(C#Cc3cccc(F)c3)cc2)[C@H](CO)N1C(=O)C1CCOCC1	1.6% (inactive)	1.95%	-0.348%
CC=Cc1ccc2n(c1=O)C[C@@H]1[C@@H](CO)[C@H](C(=O)NCCC)[C@H]2N1C(=O)C1CC1 (mixture of isomers)	3.79% (inactive)	5.5%	-1.71%
CO[C@H]1CN(C)C(=O)c2ccc(NC(=O)Nc3ccccc3)cc2OC[C@@H](C)N(C(=O)CC2CC2)C[C@@H]1C	-6.56% (inactive)	5.38%	-11.9%
Cn1cnc(CCNC(=O)C[C@H]2CC[C@H]3[C@@H](COC[C@H](O)CN3C(=O)C3CCCC3)O2)c1	4.42% (inactive)	-1.98%	6.41%
N#C[C@H]1[C@@H](c2ccc(-c3ccccc3F)cc2)[C@H](CO)N1C(=O)c1ccccn1	2.62% (inactive)	1.69%	0.933%
CCS(=O)(=O)N1[C@H](CO)[C@@H](c2ccc(C#CC(C)C)cc2)[C@@H]1C#N	-1.24% (inactive)	-0.906%	-0.33%
CCC(=O)N1C[C@@H](O)COC[C@H]2O[C@H](CC(=O)NCC3CCCCC3)CC[C@@H]21	1.84% (inactive)	0.272%	1.57%
O=C(NC[C@@H]1[C@@H](c2ccccc2)[C@H](CO)N1C(=O)Cc1cccnc1)C1CC1	3.18% (inactive)	4.6%	-1.42%
COc1ccc(C#Cc2ccc3c(c2)[C@H]2[C@H](CCN2Cc2nccs2)[C@@H](CO)N3)cc1	-46.9% (active)	-18.3%	-28.6%
Cc1cc(C(=O)Nc2ccc3c(c2)C(=O)N(C)[C@H]2CC[C@H](CC(=O)NCC(F)(F)F)O[C@@H]2CO3)no1	-3.18% (inactive)	1.49%	-4.67%
COCC(=O)N1CC2(C1)[C@H](c1ccc(-c3cccc(F)c3)cc1)[C@@H](CO)N2C(=O)COC	6.28% (inactive)	3.24%	3.04%
CO[C@@H]1CC[C@@H]2CCOc3c(C#N)cccc3C(=O)N(C)C[C@@H](C)C(=O)N(C)C[C@@H]1O2	-3.12% (inactive)	-1.5%	-1.62%
CCC(=O)N1CC2(C1)[C@@H](c1ccccc1)[C@H](CO)N2CC1CCOCC1	-0.159% (inactive)	8.93%	-9.09%
O=C(C1CCCC1)N1CC2(C1)[C@H](c1ccccc1)[C@H](CO)N2CCC(F)(F)F	-0.604% (inactive)	2.75%	-3.36%
O=C(Cc1ccccc1)N1C[C@H]2[C@@H](c3ccccc31)[C@H](CO)N2C(=O)c1ccc(F)cc1	0.616% (inactive)	2.82%	-2.21%
O=C(C1CCCCC1)N1CC(=O)N2[C@H](CO)[C@@H](c3ccc(-c4ccccc4F)cc3)[C@@H]2C1	-8.07% (inactive)	-1.6%	-6.47%
COCCN(C[C@H]1[C@@H](c2ccccc2)[C@H](CO)N1C(=O)C1CCC1)C(C)=O	-2.05% (inactive)	5.46%	-7.51%
CC(C)NC(=O)Nc1ccc2c(c1)C(=O)N(C)[C@H]1CC[C@H](CC(=O)NCc3ccc(F)cc3)O[C@H]1CO2	-1.78% (inactive)	-0.912%	-0.872%
O=C(C[C@@H]1CC[C@H]2[C@@H](COC[C@H](O)CN2C(=O)Nc2ccccc2)O1)NCCc1ccncc1	-0.33% (inactive)	7.03%	-7.36%
CN1CCN(C(=O)C[C@@H]2CC[C@@H]3[C@H](COC[C@H](O)CN3CC3CCOCC3)O2)CC1	7.66% (inactive)	11.6%	-3.98%
COc1cccc(C#Cc2ccc3c(c2)[C@@H]2[C@@H](CCN2S(=O)(=O)c2ccc(C)cc2)[C@@H](CO)N3)c1	8.73% (inactive)	11.9%	-3.21%
